# Measurements from article PMC5540273 (PLoS ONE, 2017).
# Assays:
# Details in all cases: concentration: 1 μM, replicates: in singlicate; n = 1
# [1] = system: TNNI3K
# [2] = system: T1, TRKA
# T1 construct: gene NTRK1
# [3] = system: TRKB
# [4] = system: T2, TRKC
# T2 construct: gene NTRK3
# [5] = system: TRPM6
# [6] = system: TSSK1B
# [7] = system: TSSK3
# [8] = system: TTK
# [9] = system: TXK
# [10] = system: TYK2(JH1domain-catalytic)
# 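Also: KINOMEscan kinase panel screen.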
Structure (SMILES),%Inh [1],%Inh [2],%Inh [3],%Inh [4],%Inh [5],%Inh [6],%Inh [7],%Inh [8],%Inh [9],%Inh [10]
Nc1ncc(-c2cn[nH]c2)c2scc(-c3ccc4c(c3)CCN4C(=O)Cc3ccccc3)c12 [GSK2593067],0%,96.8%,63%,70%,16%,3%,20%,1%,30%,10%
O=C(O)C(F)(F)F.O=c1[nH]ccc2nc(N[C@@H]3CCNC3)nc(Nc3cc(Cl)cc(Cl)c3)c12 [GSK2188764],39%,100%,76%,62%,37%,75%,85%,87%,0%,80%
Cl.O=C(Nc1ccc(Oc2ccc3[nH]c(NC(=O)c4ccco4)nc3c2)cc1)Nc1cc(C(F)(F)F)ccc1F [GW683134],87%,98.9%,98.3%,97.4%,1%,0%,6%,0%,16%,16%
CN(C)CCNS(=O)(=O)c1ccc(-c2ccnc3[nH]ccc23)cc1 [GSK977620],3%,93.4%,63%,54%,0%,58%,15%,50%,91%,46%
Cn1cc(-c2ccc3c(c2)CCN3C(=O)Cc2cc(F)cc(F)c2F)c2c(N)ncnc21 [GSK2634140],0%,36%,0%,38%,8%,0%,8%,0%,13%,11%
Nc1ncnc2scc(-c3ccc(NC(=O)Cc4cc(F)ccc4F)cc3)c12.O=C(O)C(F)(F)F [SB-731254-M],0%,62%,72%,71%,31%,0%,0%,0%,8%,2%
CC(C)NCC(Cc1ccccc1)NC(=O)c1cc(Br)c(-c2ccnc3[nH]ccc23)s1.Cl.Cl (stereo not shown) [GSK1383281],0%,75%,64%,52%,0%,32%,2%,58%,79%,53%
Cl.Cl.NCC(NC(=O)c1cc(-c2cccnc2)c(-c2ccnc3[nH]ccc23)s1)c1ccccc1 (stereo not shown) [GSK1323434],26%,31%,40%,48%,34%,14%,19%,4%,0%,28%
Cl.Cl.NC(CNC(=O)c1cc(Br)c(-c2ccnc3[nH]ccc23)s1)c1ccccc1 (stereo not shown) [GSK1322949],0%,100%,91.6%,85%,0%,7%,34%,38%,0%,71%
CN(C)c1ncnc2nc[nH]c12 [SKF-31736],0%,0%,0%,28%,30%,0%,4%,0%,0%,0%
Cc1ccc(O)cc1Nc1ccnc2cc(-c3ccc(CN4CCCCC4)o3)ccc12 [GW557777],20%,42%,0%,0%,0%,0%,0%,0%,98.3%,63%
Cc1nn2c(=O)cc(N3CCO[C@H](C)C3)nc2n1Cc1cccc(Cl)c1Cl [GSK2373693],60%,0%,7%,0%,0%,21%,5%,0%,0%,17%
Cc1ccc(-c2ccc3occ(-c4ccc(S(C)=O)cc4)c3c2)nn1 (stereo not shown),0%,0%,0%,11%,0%,0%,0%,8%,2%,1%
COC(=O)Nc1nc2cc(Oc3ccc(NC(=O)Nc4cccc(SC)c4)cc3)ccc2[nH]1.Cl [GW697999],81%,81%,82%,90%,0%,0%,11%,4%,0%,10%
CCNC(=O)/C=C/c1n[nH]c2cc(Sc3ccccc3C(=O)NC)ccc12,22%,34%,0%,0%,0%,19%,13%,0%,0%,0%
CCOc1nccc(-c2c(-c3ccc(F)cc3)ncn2C2CCNCC2)n1 [SB-249175],4%,47%,21%,18%,18%,0%,34%,0%,10%,45%
